Test results: ChEMBL document CHEMBL1201862, “PubChem BioAssay data set” (2004); call rule not given here

Assay: A High Throughput Confirmatory Assay used to Identify Novel Compounds that Inhibit Mycobacterium Tuberculosis in the absence of Glycerol using Purified and Synthesized Compounds (6).
Assay type: functional

Structure (SMILES) | IC90
COc1c(N2CCNC(C)C2)c(F)cc2c(=O)c(C(=O)O)cn(C3CC3)c12 (centres undefined) | > 170 nM (active)
CC(C)/N=c1\cc2n(-c3ccc(Cl)cc3)c3ccccc3nc-2cc1Nc1ccc(Cl)cc1 | > 230 nM (active)
CC[N+](C)(CC)CCCCOc1ccc2c(c1)C(=O)c1cc(OCCCC[N+](C)(CC)CC)ccc1-2 | > 2700 nM (active)
CO[C@H]1/C=C/O[C@@]2(C)Oc3c(C)c(O)c4c(O)c(c(C=NN5CCN(C)CC5)c(O)c4c3C2=O)NC(=O)/C(C)=C\C=C\[C@H](C)[C@H](O)[C@@H](C)[C@@H](O)[C@@H](C)[C@H](OC(C)=O)[C@@H]1C | > 20 nM (active)
